Pf Dd2 inh = qHTS Primary assay for Inhibitors of Plasmodium falciparum Dd2 growth in vitro. P. falciparum Dd2 growth, SYBR Green, 72 h. Potency, µM (highest dose often 28.9 µM), for inactives: top-dose activity, negative = inhibition, most hits filed as inhibitors. actives 4.3% (n = 120,000). AID 1347417, 2020; active means well fitted inhibition curve with a large enough effect;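 further: plate controls were DMSO vehicle for no effect and reference drug for full effect; nearly all actives have a fitted effect of over 65% in size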
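Infected erythrocytes (Dd2, 0.3% parasitemia, 2.5% hematocrit final) are added to compound in RPMI-1640/Albumax II medium, grown 72 h at 37C in low oxygen, then lysed with saponin/Triton-X containing SYBR Green and read by fluorescence.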
Numbers without * were called inactive; [ ] = another dose, or the depositor's remark. Shown is part of a subset that was picked to be rich in hits. Potency means the concentration at half of the fitted maximal effect.

For COc1cc(NC(=O)c2ccc3c(c2)N(C)C2CCCN2C3=O)cc(OC)c1OC (stereo unspecified) the results were Pf Dd2 inh inactive.
CCn1ccc2oc(C)c(C(=O)N3CCN(c4ccccc4Cl)CC3)c2c1=O was read as Pf Dd2 inh inactive.
COc1cc(C(=O)N2CCN(CCc3ccccn3)CC2)cc(OC)c1OC was read as Pf Dd2 inh 2.8µM*.
Cc1cccc(N(C)c2ccc3cc(S(=O)(=O)N4CCCC4)ccc3n2)c1 was read as Pf Dd2 inh 2%.
`Cc1ccc(C(=O)N2CCC(Oc3ccc(C(=O)N(C)C)cn3)CC2)s1` gave Pf Dd2 inh -5%.
`CCCCN(Cc1cccnc1)C(=O)c1cnc(-c2ccc(C)cc2)[nH]c1=O` gave Pf Dd2 inh -21%.
`O=C(NC1CCC1)C1=NO[C@@H]2CN(CCc3ccccc3)C[C@H]12` gave Pf Dd2 inh 21%[44.1 µM].
Screening COc1ccc2c(c1)CN(C1COC1)CC[C@H]1COC(=O)N21 returned Pf Dd2 inh 42%[44.1 µM].
`COc1ccc(Cn2c(=O)c3ccnn3c3ccc(C(=O)NCc4cccnc4)cc32)cc1` gave Pf Dd2 inh -35%.
CCN(CC)C(=O)CC[C@H]1CNC(=O)[C@H]2NCC[C@H]2N1C was read as Pf Dd2 inh 18%[44.1 µM].
`CC(C)N(Cc1ccccc1)C(=O)c1cc2ccc3cccnc3c2[nH]1` gave Pf Dd2 inh 13µM*.
For O=C(c1ccc2c(c1)OCO2)N1CCc2nn(Cc3ccccc3)c(=O)n2CC1 the results were Pf Dd2 inh -7%.
Cc1cc(=O)n2[nH]c(CC(=O)N3CC[C@@](O)(C4CCOCC4)[C@H](C)C3)nc2n1 was read as Pf Dd2 inh -3%.
CN1CCN(C(=O)N2CCC(c3nccn3CC3CC3)CC2)CC1 was read as Pf Dd2 inh 12%.
`COc1ccc2[nH]c(C(=O)N3CCCN(S(=O)(=O)c4ccccc4)CCC(=O)NCC3)cc2c1` gave Pf Dd2 inh 13µM*.
COCCNC(=O)[C@@H]1C[C@H](Oc2cccnc2)CN1C(=O)C1(C)CCCCC1 was read as Pf Dd2 inh -4%.
Screening CC(C)(C)NC(=O)N1CCCC1c1noc(COc2ccc(F)cc2)n1 (stereo unspecified) returned Pf Dd2 inh -23%.
O=C(NCC1CN(C(=O)Cc2ccc(C(F)(F)F)cc2)CC12CN(c1ccccc1)C2)c1ccccc1 (stereo unspecified) was read as Pf Dd2 inh inactive.
Screening CC[C@H]1CN(S(=O)(=O)c2ccccc2)CC[C@H]1CC(=O)NC1CCCC1 returned Pf Dd2 inh inactive.
For CC(C)N(C(=O)Cn1cc(S(=O)(=O)Cc2ccc(Cl)cc2)c2ccccc21)C(C)C the results were Pf Dd2 inh inactive[5.79 µM].
`O=C(Nc1cc(F)ccc1F)C1CN(S(=O)(=O)c2cccnc2)CC12CCCCC2` (stereo unspecified) gave Pf Dd2 inh -20%.
Screening CCc1cn[nH]c1C1CCCN(C(=O)c2oc3cc(C)ccc3c2C)C1 (stereo unspecified) returned Pf Dd2 inh 1%.
For Cc1cc(C)n(CCC(=O)N2CCCC2c2nc(C3CCOCC3)no2)n1 (stereo unspecified) the results were Pf Dd2 inh 14%.
For Cc1ccc(C(=O)Nc2cccc(C(=O)O)c2)cc1S(=O)(=O)N1CCCC1 the results were Pf Dd2 inh -14%.
Screening CCN1C(=O)c2ccccc2Sc2ccc(NC(=O)c3cccc(C)c3)cc21 returned Pf Dd2 inh inactive.
Screening CC1Oc2ccc(NC(=O)c3ccc([N+](=O)[O-])cc3)cc2CN(Cc2ccccc2F)C1=O (stereo unspecified) returned Pf Dd2 inh inactive.
CCN1CCCC2(Cc3ccccc3CN(C(=O)CCC(=O)O)C2)C1 (stereo unspecified) was read as Pf Dd2 inh 17%.
Screening C[C@]1(CO)C2CC[C@@H](O)[C@@H](CC(=O)N3CCCC3)[C@]2(C)CC[C@H]1OC(=O)Nc1cccc(F)c1 (stereo partly specified) returned Pf Dd2 inh -6%.
O=C(c1ccc2c(c1)N(Cc1ccccc1F)C(=O)c1ccccc1S2=O)N1CCC(Cc2ccccc2)CC1 (stereo unspecified) was read as Pf Dd2 inh -3%.
CC(C)c1noc(-c2cn(C3CCCN(C(=O)c4cccc(F)c4)C3)nn2)n1 (stereo unspecified) was read as Pf Dd2 inh -9%.
Screening CN1Cc2ccccc2-n2ccnc2C12CCN(C(=O)c1ccc(F)cc1)CC2 returned Pf Dd2 inh 1%[5.79 µM].
Screening CCc1c(C)sc2c1CCN(C(=O)Nc1ccccc1C(=O)OC)C2c1ccc(OC)cc1 (stereo unspecified) returned Pf Dd2 inh -8%.
COc1ccc(CNC(=O)c2ccc3c(Cl)c4c(nc3c2)CCCC4)c(OC)c1 was read as Pf Dd2 inh -12%.
`CC(=O)c1cccc(NC(=O)c2sc3nc4c(cc3c2N)CCCC4)c1` gave Pf Dd2 inh 25%.
For Cc1ccc(-c2nc(CSc3nncn4c3cc3occc34)c(C)o2)cc1 the results were Pf Dd2 inh -12%.
For CCN(CC)C(=O)C1=C(C)Nc2nc3ccccc3n2C1c1cccc(Cl)c1 (stereo unspecified) the results were Pf Dd2 inh 11µM*.
For Cc1cccc(OC[C@H]2C[C@@H](N(C)C)[C@H](O)[C@@H]2O)n1 the results were Pf Dd2 inh -13%[44.1 µM].
COc1ccc(Cl)cc1NC(=O)Cn1cnc2sc(C)c(S(=O)(=O)N3CCN(c4ccccc4OC)CC3)c2c1=O was read as Pf Dd2 inh 10µM*.
For CCOCCCNC(=O)N1CCC(OC2CCN(S(C)(=O)=O)CC2)CC1 the results were Pf Dd2 inh 15%.
`CC1CCCCN1C(=O)c1ccc2c(c1)N(Cc1cccc(Cl)c1)C(=O)c1ccccc1S2=O` (stereo unspecified) gave Pf Dd2 inh -12%.
`CCc1ccc(CN(Cc2cn[nH]c2-c2ccc(OC)cc2)C(=O)Nc2cc(Cl)ccc2OC)cc1` gave Pf Dd2 inh 13µM*.
`COc1cccc(C2=CC(c3ccccc3F)n3c(nc4ccccc43)N2)c1` (stereo unspecified) gave Pf Dd2 inh 11%.
Screening O=C(NC1CCCCC1)N1C[C@@H]2C[C@H](C1)c1c(-c3cccs3)ccc(=O)n1C2 returned Pf Dd2 inh -24%[44.1 µM].
Screening O=C(c1cc(F)ccc1F)N1CCC2(CC1)NC(=O)N(Cc1ccc(F)cc1)C2=O returned Pf Dd2 inh -7%.
`COc1ccc(-c2nc(C3CC3)nc3c2CCN(Cc2ccc(F)cc2)CC3)cc1` gave Pf Dd2 inh 7.1µM*.
For COc1ccccc1N1CCCc2ncc(C(=O)NCCc3c[nH]c4ccccc34)cc21 the results were Pf Dd2 inh -19%[44.1 µM].
`Cc1cccc(-c2noc([C@@H]3Cc4nc[nH]c4CN3C(=O)CC(C)(C)CC(=O)O)n2)c1` gave Pf Dd2 inh inactive.
`O=S(=O)(Nc1nc2n(n1)C(c1ccccc1)C=C(c1ccc(Cl)cc1)N2)c1ccccc1` (stereo unspecified) gave Pf Dd2 inh 27%.
For COC(=O)c1ccc([C@@H]2Nc3c(OC)ccc(C)c3[C@@H]3C=CC[C@@H]32)cc1 the results were Pf Dd2 inh 3.2µM*.
For Cc1ccc(-c2nnc(Nc3ccc(C(=O)N(C)C)cc3)c3ccccc23)cc1S(=O)(=O)N(C)C the results were Pf Dd2 inh 11µM*.
CCOc1ccc(C(=O)N2CCC(c3nnc(Cn4cccn4)n3C)CC2)o1 was read as Pf Dd2 inh -14%.
For Cc1ccc(-c2cccc(C=O)c2)c(C)c1 the results were Pf Dd2 inh 4%[44.1 µM].
